Screening data deposited in PubChem by The Scripps Research Institute Molecular Screening Center.
ssDAF-12 act: activators of S. stercoralis DAF-12 nuclear receptor | HEK293 ssDAF-12/GRIP1 lit1-tk-luc reporter, luminescence; % of 3 µM dafachronic acid response | activation, % at 6.8 µM | 370,000 compounds, 1% hits | AID 652126;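 active means activation above the mean over all tested compounds plus 3 SD, cut at about 0.9% in these data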
DAX1 inh-1: NR0B1 (DAX1) inhibition; inhibition, % at 6.75 µM; HEK293 Gal4-DAX1 luciferase reporter, luminescence; 340,000 compounds, 0.99% hits; P51843;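 active means inhibition above the mean over all tested compounds plus 3 SD, cut at about 4.2% in these data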;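 further: inhibition shows as a rise in luminescence from relieved DAX1 repression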
hcDAF12 agonist: H. contortus DAF-12 activation, primary screen | HEK293 hcDAF-12 lit1-tk-luc reporter, luminescence; 0% DMSO, 100% Δ7-dafachronic acid | activation, % at 6.8 µM | 370,000 compounds, 1.4% hits | AID 652067;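 active means activation above the mean of all tested compounds plus 3 SD, cut at about 5.5% in these data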
DAX1 inh-2: blocks DAX1 repression of SF-1 activated StAR promoter; inhibition, % at 6.8 µM; HEK293T StAR-luciferase reporter, SF-1/DAX-1 repression relief; 370,000 compounds, 1.1% hits;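 active means inhibition above the mean over all tested compounds plus 3 SD, cut at about 3.6% in these data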;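 further: higher inhibition means more luminescence from relief of DAX-1 repression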
hgDAF12 agonist: activates the H. glycines DAF-12 receptor ligand-binding domain | HEK293 GAL4-hgDAF12 UAS-luciferase reporter, agonist luminescence; normalized to butyrate control | activation, % at 6.8 µM | AID 687014 | 370,000 compounds, 1.8% hits;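 active means activation above a cutoff set at the mean of all screened compounds plus 3 SD, cut at about 10% in these data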
LXR ag: LXR-beta agonism as hcDAF-12 counter-screen | shares compounds with hcDAF12 agonist | HEK293 Gal4-LXR tk-luc reporter, luminescence, 24 h; normalized: DMSO 0%, positive control 100% | activation, % at 6.8 µM | 3,400 tested, under 10 active;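 active means mean percent activation of the reporter above a cutoff set as the average over tested compounds plus their standard deviation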
Target sequence (P55055 whole entry, looked up, the tested form may be a part): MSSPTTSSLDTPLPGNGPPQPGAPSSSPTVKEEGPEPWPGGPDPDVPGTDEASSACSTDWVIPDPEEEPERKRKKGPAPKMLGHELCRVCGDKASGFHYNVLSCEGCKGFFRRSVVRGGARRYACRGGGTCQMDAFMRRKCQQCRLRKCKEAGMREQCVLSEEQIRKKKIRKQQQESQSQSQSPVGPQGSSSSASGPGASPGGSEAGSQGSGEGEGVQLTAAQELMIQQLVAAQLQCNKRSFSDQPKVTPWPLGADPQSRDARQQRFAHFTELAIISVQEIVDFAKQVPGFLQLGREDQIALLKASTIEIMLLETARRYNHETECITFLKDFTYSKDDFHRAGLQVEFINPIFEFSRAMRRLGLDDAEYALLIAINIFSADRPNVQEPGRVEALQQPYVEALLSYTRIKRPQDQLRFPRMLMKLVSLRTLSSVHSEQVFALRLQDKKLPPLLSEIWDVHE
hcDAF12 conf: confirmation of H. contortus DAF-12 agonists; shares compounds with hcDAF12 agonist; 3,400 compounds, 61% hits; HEK293 hcDAF-12 lit1-tk-luc reporter, luminescence; % of Δ7-dafachronic acid response; activation, % at 6.8 µM;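 active means mean activation across triplicate tests above the threshold derived from the earlier primary screen, cut at about 5.5% in these data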
Hits are given with their value. A selection: hits, their analogues and other compounds. The true share with any hit is near 4.1%.

Screening Cc1cc(C)cc(NC(=S)Nc2ccccn2)c1 returned ssDAF-12 act inactive, DAX1 inh-1 inactive, hcDAF12 agonist 7.5, DAX1 inh-2 inactive, hgDAF12 agonist inactive, LXR ag inactive and hcDAF12 conf inactive.
Cc1ccc(C(=O)Oc2oc(-c3ccccc3)nc2C=Nc2ccc(N(C)C)cc2)cc1 was read as ssDAF-12 act 1.8, DAX1 inh-1 inactive, hcDAF12 agonist 8.1, DAX1 inh-2 inactive, hgDAF12 agonist 12, LXR ag inactive and hcDAF12 conf inactive.
O=C(Nc1ccccc1Cl)C(=O)c1cn(CC(=O)N2CCOCC2)c2ccccc12 was read as ssDAF-12 act inactive, DAX1 inh-1 inactive, hcDAF12 agonist 7.6, DAX1 inh-2 inactive, hgDAF12 agonist inactive, LXR ag inactive and hcDAF12 conf 8.6.
`Cc1nc2ccccc2nc1SCC(=O)c1ccccc1` gave ssDAF-12 act inactive, DAX1 inh-1 inactive, hcDAF12 agonist 6.7, DAX1 inh-2 inactive, hgDAF12 agonist inactive, LXR ag inactive and hcDAF12 conf inactive.
CN1CCN(c2ccccc2NC(=O)c2ccc(Br)o2)CC1 was read as ssDAF-12 act inactive, DAX1 inh-1 inactive, hcDAF12 agonist inactive, DAX1 inh-2 inactive and hgDAF12 agonist inactive.
`COc1ccc(/C=C(\C#N)C(=O)OCC(=O)NC(C)c2ccccc2)cc1` (stereo not given) gave ssDAF-12 act inactive, DAX1 inh-1 inactive, hcDAF12 agonist inactive, DAX1 inh-2 inactive and hgDAF12 agonist inactive.
`OCC1OC(n2cnc3c(SCc4ccccc4)ncnc32)C(O)C1O` (stereo not given) gave ssDAF-12 act inactive, DAX1 inh-1 inactive, hcDAF12 agonist inactive, DAX1 inh-2 inactive and hgDAF12 agonist inactive.
`COc1cc2c(cc1OC)C(C)N(C(=O)c1ccc(Br)o1)CC2` (stereo not given) gave ssDAF-12 act inactive, DAX1 inh-1 inactive, hcDAF12 agonist inactive, DAX1 inh-2 inactive and hgDAF12 agonist inactive.
c1ccc(CCNc2nc3ccccc3s2)cc1 was read as ssDAF-12 act inactive, DAX1 inh-1 inactive, hcDAF12 agonist inactive, DAX1 inh-2 inactive and hgDAF12 agonist inactive.
Screening Oc1ccccc1C=NN1CCN(Cc2ccccc2)CC1 returned ssDAF-12 act inactive, hcDAF12 agonist inactive, DAX1 inh-2 inactive and hgDAF12 agonist inactive.
Screening CCOC(=O)C1CCCCN1C(=O)c1oc2c(Cl)cc(C)cc2c1C (stereo not given) returned ssDAF-12 act inactive, DAX1 inh-1 inactive, hcDAF12 agonist inactive, DAX1 inh-2 inactive and hgDAF12 agonist inactive.
Screening COc1ccccc1C(=O)NNC(=O)c1cccc(F)c1 returned ssDAF-12 act 1.2, DAX1 inh-1 inactive, hcDAF12 agonist 10, DAX1 inh-2 3.9, hgDAF12 agonist inactive, LXR ag inactive and hcDAF12 conf 11.
`Cn1cc(C(=O)N/N=C/C(Br)=C/c2ccccc2)ccc1=O` gave ssDAF-12 act inactive, DAX1 inh-1 inactive, hcDAF12 agonist 7.6, DAX1 inh-2 inactive, hgDAF12 agonist inactive, LXR ag inactive and hcDAF12 conf inactive.
c1coc(-c2nc3c4ccccc4ccn3c2Cc2ccsc2)c1 was read as ssDAF-12 act 1.6, hcDAF12 agonist 7.4, DAX1 inh-2 inactive, hgDAF12 agonist 12.4, LXR ag inactive and hcDAF12 conf 15.0.
Cc1ccc(S(=O)(=O)Nc2ccc(S(=O)(=O)Nc3cc(C)nc(C)n3)cc2)cc1 was read as ssDAF-12 act inactive, DAX1 inh-1 inactive, hcDAF12 agonist inactive, DAX1 inh-2 inactive and hgDAF12 agonist inactive.
`CSc1ccccc1OCc1cc(C(=O)NC2CCc3ccccc32)no1` (stereo not given) gave ssDAF-12 act inactive, DAX1 inh-1 inactive, hcDAF12 agonist 7.6, DAX1 inh-2 inactive, hgDAF12 agonist inactive, LXR ag inactive and hcDAF12 conf inactive.
`Cn1c(SCC(=O)Nc2cccc(F)c2)nc2c([nH]c3ccccc32)c1=O` gave ssDAF-12 act inactive, DAX1 inh-1 inactive, hcDAF12 agonist 6.7, DAX1 inh-2 inactive, hgDAF12 agonist inactive, LXR ag inactive and hcDAF12 conf inactive.
CC(=O)c1sc(NC(=O)c2oc3ccc(F)cc3c2C)nc1C was read as ssDAF-12 act inactive, DAX1 inh-1 inactive, hcDAF12 agonist 6.9, DAX1 inh-2 inactive, hgDAF12 agonist inactive, LXR ag inactive and hcDAF12 conf inactive.
CC(=O)N1CCc2cc(Br)c(S(=O)(=O)NCc3ccc(Cl)cc3)cc21 was read as ssDAF-12 act inactive, hcDAF12 agonist inactive, DAX1 inh-2 inactive and hgDAF12 agonist inactive.
COC(=O)c1ccccc1NC(=O)CN(c1c(C)cccc1C)S(C)(=O)=O was read as ssDAF-12 act 1.0, DAX1 inh-1 inactive, hcDAF12 agonist 18.3, DAX1 inh-2 inactive, hgDAF12 agonist 11.4, LXR ag inactive and hcDAF12 conf inactive.
Screening O=C(COC(=O)/C=C/c1ccc(Cl)cc1Cl)NCC1CCCO1 (stereo not given) returned ssDAF-12 act inactive, DAX1 inh-1 inactive, hcDAF12 agonist inactive, DAX1 inh-2 inactive and hgDAF12 agonist inactive.
For O=C(NN=Cc1ccc(-c2ccccc2)cc1)c1cc(-c2ccc(Cl)cc2)n[nH]1 the results were ssDAF-12 act inactive, hcDAF12 agonist inactive, DAX1 inh-2 inactive and hgDAF12 agonist inactive.
Screening NC(=O)c1ccccc1OCc1cccc2ccccc12 returned ssDAF-12 act inactive, DAX1 inh-1 inactive, hcDAF12 agonist inactive, DAX1 inh-2 inactive and hgDAF12 agonist inactive.
C(=NN1CCCCCC1)c1ccccc1 was read as ssDAF-12 act inactive, DAX1 inh-1 inactive, hcDAF12 agonist inactive, DAX1 inh-2 inactive and hgDAF12 agonist inactive.
COc1ccccc1C(=O)NNC(=O)c1cccc(O)c1 was read as ssDAF-12 act 2.6, DAX1 inh-1 inactive, hcDAF12 agonist 10, DAX1 inh-2 inactive, hgDAF12 agonist inactive, LXR ag inactive and hcDAF12 conf 15.
`CC/C(=N/NC(=O)c1ccc2c(c1)OCO2)c1ccccc1O` gave ssDAF-12 act 1.1, DAX1 inh-1 4.9, hcDAF12 agonist 14, DAX1 inh-2 inactive, hgDAF12 agonist inactive, LXR ag inactive and hcDAF12 conf inactive.
`Cc1ccc(-c2nc3cc(N)ccc3o2)cc1` gave ssDAF-12 act inactive, DAX1 inh-1 inactive, hcDAF12 agonist 9.8, DAX1 inh-2 3.6, hgDAF12 agonist 13, LXR ag inactive and hcDAF12 conf 9.2.
Screening O=C(NCCc1ccccc1F)C1CCCN(c2nc3ccccc3s2)C1 (stereo not given) returned ssDAF-12 act inactive, DAX1 inh-1 inactive, hcDAF12 agonist inactive, DAX1 inh-2 inactive and hgDAF12 agonist inactive.
